Source: PubChem
CHRM1 PAM: human M1 muscarinic receptor positive allosteric modulators, primary screen, CHO-K1 cells, Fluo-8 calcium fluorescence, 1536-well | activation, % at 3 µM | AID 588819, 2011 | CHO-K1 hM1, ACh EC20; 0% = ACh EC20, 100% = maximal ACh | Muscarinic acetylcholine receptor M1 (Homo sapiens), P11229 | 360,000 tested, 0.088% active; in the data active means activation above about 19%, passing the limit was not always enough
Target sequence (P11229 whole entry, looked up): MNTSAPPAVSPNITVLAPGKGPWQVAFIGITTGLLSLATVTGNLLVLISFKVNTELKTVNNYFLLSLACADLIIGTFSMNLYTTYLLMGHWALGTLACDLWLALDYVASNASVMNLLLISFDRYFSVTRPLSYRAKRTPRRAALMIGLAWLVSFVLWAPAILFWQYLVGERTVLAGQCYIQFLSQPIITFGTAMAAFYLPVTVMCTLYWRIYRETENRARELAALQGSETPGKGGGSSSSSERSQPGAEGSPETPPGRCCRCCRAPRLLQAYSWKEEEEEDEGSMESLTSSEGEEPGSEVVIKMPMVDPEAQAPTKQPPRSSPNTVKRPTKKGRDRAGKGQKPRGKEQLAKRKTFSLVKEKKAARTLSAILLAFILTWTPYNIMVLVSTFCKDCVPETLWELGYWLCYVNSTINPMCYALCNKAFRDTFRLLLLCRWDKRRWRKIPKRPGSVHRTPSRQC
CHRM1 agonist: human M1 muscarinic receptor agonists, primary screen, Fluo-8 calcium fluorescence, CHO-K1 cells, HTS | CHO-K1 hM1, agonist mode; 0% DMSO, 100% acetylcholine EC100 | Muscarinic acetylcholine receptor M1 (Homo sapiens), P11229 | activation, % at 3 µM | 360,000 tested, 0.33% active | AID 588814, 2011;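 active means activation above the run's mean compound activation plus 3 SD, cut at about 16% in these data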;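 further: peak over basal fluorescence ratio within a 140 s kinetic read after compound addition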
CHO-K1 Ca ag: counter-screen for M1 agonists: effect in parental CHO-K1 cells. Fluo-8 calcium fluorescence; scaled to maximal ATP response, vehicle zero. activation, % at 3 µM. 360,000 tested, 0.48% active; in the data active means activation above about 15%;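 further: untransfected CHO-K1 host cells lacking M1 receptor as counterscreen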
M1 antag: human M1 muscarinic receptor antagonists, primary screen, CHO-K1 cells, Fluo-8 calcium fluorescence, 1536-well; CHO-K1 hM1, ACh EC80 antagonist; Muscarinic acetylcholine receptor M1 (Homo sapiens), P11229; inhibition, % at 3 µM; 360,000 tested, 1.3% active;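 active means percent inhibition above its own plate's cutoff, namely the mean of that plate's compound wells plus 3 SD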;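 further: peak over basal fluorescence ratio during 140 s after agonist addition; 0% = ACh EC80 plus DMSO and 100% = DMSO alone without agonist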
CHO-K1 Ca antag: nonselective inhibitor or artifact in parental CHO-K1 cells; 360,000 tested, 0.6% active; ATP-induced calcium, Fluo-8 fluorescence; inhibition, % at 3 µM;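 active means inhibition above a per-plate cutoff, the plate's mean sample inhibition plus 3 SD, cut at about 24% in these data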;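 further: 0% = DMSO plus EC80 ATP and 100% = DMSO alone without ATP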
M1 PAM parental: nonselective calcium activators in parental CHO-K1 cells, primary screen, counter-screen for M1 PAM project, cell-based, Fluo-8 calcium fluorescence, full deck, 1536-well. activation, % at 3 µM. ATP EC20; 0% at ATP EC20, 100% at ATP max. 360,000 tested, 0.02% active;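 active means activation above the run cutoff, the mean activation of all test compounds plus 3 SD, cut at about 40% in these data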;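 further: peak over basal fluorescence ratio in a 140 s read after ATP addition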
Active calls of the source: *. Only some compounds are listed: those with a hit (about 2.4% of all), similar ones and a draw of the others.

Screening CCN(CC)C(=O)c1ncn2c1C(=O)N(C)CC2 returned CHRM1 PAM -3, CHRM1 agonist -4, CHO-K1 Ca ag 0, M1 antag 7, CHO-K1 Ca antag 27* and M1 PAM parental -8.
O=C(Nc1cccc(/C=C/c2ccccn2)c1)c1ccc(-n2cncn2)c([N+](=O)[O-])c1 was read as CHRM1 PAM -8, CHRM1 agonist 1, CHO-K1 Ca ag 10, M1 antag 20*, CHO-K1 Ca antag 7 and M1 PAM parental -15.
`CCN(CC)C(=O)C1=C(C)N(CCCOC)C(=O)C(CC(=O)NCCc2ccccn2)C1` (stereo not drawn) gave CHRM1 PAM 5, CHRM1 agonist -4, CHO-K1 Ca ag 0, M1 antag -7, CHO-K1 Ca antag 30* and M1 PAM parental -12.
For CCOC(=O)N1CCN(CCC(=O)Nc2cccc(Cl)c2C)CC1 the results were CHRM1 PAM -27, CHRM1 agonist 52*, CHO-K1 Ca ag 1, M1 antag 39*, CHO-K1 Ca antag -4 and M1 PAM parental 6.
Screening COc1ccc(C(O)(CCc2ccccc2)CCN2CCCCC2)cc1 (stereo not drawn) returned CHRM1 PAM -33, CHRM1 agonist -13, CHO-K1 Ca ag 1, M1 antag 84*, CHO-K1 Ca antag -5 and M1 PAM parental 1.
Screening O=C(CSc1ccc(-c2ccccn2)nn1)NCc1ccccc1 returned CHRM1 PAM -5, CHRM1 agonist -4, CHO-K1 Ca ag 4, M1 antag 37*, CHO-K1 Ca antag 0 and M1 PAM parental 7.
COc1ccc(C(CNc2ccc(S(=O)(=O)N3CCN(C)CC3)cc2[N+](=O)[O-])N(C)C)cc1 (stereo not drawn) was read as CHRM1 PAM 4, CHRM1 agonist -6, CHO-K1 Ca ag 1, M1 antag -5, CHO-K1 Ca antag -4 and M1 PAM parental 5.
Cc1cccc(-c2ccc3c(c2)C2CC3CCN2)c1 (stereo not drawn) was read as CHRM1 PAM -27, CHRM1 agonist -10, CHO-K1 Ca ag 1, M1 antag 32, CHO-K1 Ca antag 7 and M1 PAM parental 2.
Cc1cccn2c(=S)[nH]nc12 was read as CHRM1 PAM -4, CHRM1 agonist 0, CHO-K1 Ca ag 0, M1 antag 10, CHO-K1 Ca antag 26* and M1 PAM parental -13.
Cc1ccc(C(=O)c2cn[nH]c2-c2cc(Cl)ccc2O)cc1 was read as CHRM1 PAM -4, CHRM1 agonist -2, CHO-K1 Ca ag 19*, M1 antag 10, CHO-K1 Ca antag 0 and M1 PAM parental 16.
For CCN1C/C(=C/c2ccc(N3CCOCC3)cc2)C(=O)/C(=C/c2ccc(N3CCOCC3)cc2)C1 the results were CHRM1 PAM -9, CHRM1 agonist 23*, CHO-K1 Ca ag 34*, M1 antag 31, CHO-K1 Ca antag 27* and M1 PAM parental 6.
For CCN(CC)CCOC(=O)C(c1ccccc1)c1ccccc1 the results were CHRM1 PAM -25, CHRM1 agonist -5, CHO-K1 Ca ag 1, M1 antag 96*, CHO-K1 Ca antag -5 and M1 PAM parental 22.
Screening CCN1CCC(CN2CCNC2=S)CC1 returned CHRM1 PAM 2, CHRM1 agonist -9, CHO-K1 Ca ag 0, M1 antag -4, CHO-K1 Ca antag -6 and M1 PAM parental 16.
CCc1ccc(S(=O)(=O)N2CCCC(N3CCN(c4ccc(OC)cc4)CC3)C2)cc1 (stereo not drawn) was read as CHRM1 PAM 5, CHRM1 agonist -3, CHO-K1 Ca ag 1, M1 antag -2, CHO-K1 Ca antag -19 and M1 PAM parental 10.
For CCOCCC(=O)Nc1ccc2c(c1)c(=O)n(C)n2Cc1cccc(C(F)(F)F)c1 the results were CHRM1 PAM 32*, CHRM1 agonist 6, CHO-K1 Ca ag 1, M1 antag -32, CHO-K1 Ca antag -13 and M1 PAM parental 7.
`CCc1ccc(-n2cc(-c3ccc(F)cc3)[n+]3c2SCCC3)cc1` gave CHRM1 PAM -32, CHRM1 agonist -13, CHO-K1 Ca ag 1, M1 antag 52*, CHO-K1 Ca antag 0 and M1 PAM parental 19.
For CN(CCCn1ccc(N)nc1=O)Cc1ccco1 the results were CHRM1 PAM 0, CHRM1 agonist -1, CHO-K1 Ca ag 0, M1 antag 4, CHO-K1 Ca antag -5 and M1 PAM parental 9.
COCCn1c(CN2CCN(c3ccc(OC)cc3)CC2)nc2c1c(=O)n(C)c(=O)n2C was read as CHRM1 PAM 5, CHRM1 agonist -6, CHO-K1 Ca ag 0, M1 antag -4, CHO-K1 Ca antag -6 and M1 PAM parental 4.
`CCN(CC)C(=O)CSc1nnc(-c2ccccn2)n1-c1ccccc1OC` gave CHRM1 PAM -1, CHRM1 agonist -2, CHO-K1 Ca ag 0, M1 antag -8, CHO-K1 Ca antag -12 and M1 PAM parental 11.
Cc1cc(C)nc(SCCCNCc2ccc(Br)cc2)n1 was read as CHRM1 PAM -10, CHRM1 agonist 27*, CHO-K1 Ca ag 2, M1 antag 8, CHO-K1 Ca antag 7 and M1 PAM parental -14.
CC(=O)C1CCC2C3CCC4=CC(=O)CCC4(C)C3C(O)CC12C (stereo not drawn) was read as CHRM1 PAM 4, CHRM1 agonist -6, CHO-K1 Ca ag 0, M1 antag -34, CHO-K1 Ca antag -19 and M1 PAM parental 22.
`COC(=O)c1sc(S(=O)(=O)N2CCCCC2)c(C(=O)OC)c1C` gave CHRM1 PAM -27, CHRM1 agonist -6, CHO-K1 Ca ag 0, M1 antag 21*, CHO-K1 Ca antag -3 and M1 PAM parental 12.
Screening O=C(Nc1ccccc1)NC1CCCCCCC1 returned CHRM1 PAM 6, CHRM1 agonist -3, CHO-K1 Ca ag 2, M1 antag -6, CHO-K1 Ca antag 11 and M1 PAM parental 5.
O=C(CCN1C(=O)/C(=C\c2cccs2)SC1=S)Nc1ccc(C(=O)O)cc1 was read as CHRM1 PAM 6, CHRM1 agonist -3, CHO-K1 Ca ag 1, M1 antag -1, CHO-K1 Ca antag -4 and M1 PAM parental 1.
Cc1cc(C)cc(-c2nnc(SCC(=O)NCC3CCCO3)o2)c1 (stereo not drawn) was read as CHRM1 PAM 28*, CHRM1 agonist 1, CHO-K1 Ca ag 0, M1 antag -25, CHO-K1 Ca antag -16 and M1 PAM parental 13.
